# Measured values as given in ChEMBL document CHEMBL1157539, “Thousands of chemical starting points for antimalarial lead identification” (Nature, 2010).
# Columns and labels:
# Format in all cases: functional
# [1] = test system: Plasmodium falciparum; assay: GSK_TCMDC: Inhibition of Plasmodium falciparum 3D7 in whole red blood cells, using parasite LDH activity as an index of growth. Test compounds present at 2uM
# [2] = test system: Plasmodium falciparum; assay: GSK_TCMDC: Inhibition of Plasmodium falciparum Dd2 in whole red blood cells, using parasite LDH activity as an index of growth. Test compounds present at 2uM
# [3] = test system: HepG2; assay: GSK_TCMDC: Percent inhibition of human HepG2 cell line. Test compounds present at 10uM.
SMILES,Inhibition [1],Inhibition [2],Inhibition [3]
CCc1c[nH]c2c(N3CCCCC3=O)cc(C(=O)N[C@@H](Cc3ccccc3)[C@H](O)CNCc3cccc(OC)c3)cc12.O=CO,100%,99%,8%
CC(=NNC(=N)N)c1ccc2c(c1)Cc1ccccc1-2.Cl,100%,10%,44%
Cl.O=c1n(CC2CCCCC2)c2cc(Cl)cc(OCCNc3ccncc3)c2n1CC1CCCCC1,100%,64%,2%
CC1(C)CC2CC(C)(CN2C(=O)c2cc(C(C)(C)C)nn2Cc2ccccc2)C1 (centres undefined),86%,77%,0%
Oc1cccc(-c2nc(-c3ccccc3)c(-c3ccc4oc5ccc(-c6[nH]c(-c7cccc(O)c7)nc6-c6ccccc6)cc5c4c3)[nH]2)c1,91%,35%,30%
CN(CCCCCNC(=O)/C=C/c1ccc(Cl)c(Cl)c1)CCCCc1c[nH]c2ccccc12,90%,15%,17%
COc1ccc(O)c(-c2sc(N=C(N)N)nc2-c2ccccc2)c1,100%,96%,2%
COc1cc2c(cc1OC)CC(NCc1ccc(-c3ccc4nc[nH]c4c3)cc1)C2.O=C(O)C(F)(F)F,97%,92%,40%
CCCCCCN1CCC(NCc2cccc(-n3ccnc3)c2)CC1.O=C(O)C(F)(F)F,100%,100%,3%
COc1cc(NC(=O)/C=C/c2cc3ccccc3n2C)ccc1OCCN(C(C)C)C(C)C.Cl,99%,68%,16%
CN(C)C(=O)CC(=O)NCc1cccc(Cl)c1,99%,3%,4%
CC(C)NCc1ccc(-c2ccc(NS(=O)(=O)c3cccc4cccnc34)cc2)cc1.O=C(O)C(F)(F)F,90%,45%,27%
Nc1cccc(CNCc2ccc(-c3ccc(-c4nc5cc(C(F)(F)F)ccc5[nH]4)s3)cc2)c1.O=C(O)C(F)(F)F,100%,98%,28%
Cc1nc(-c2nc(NCCc3ccncc3)ncc2-c2ccsc2)sc1C,92%,87%,10%
Cc1cccc(C(=O)N2CCN(Cc3cccc(NC(=O)c4cccs4)c3)CC2)c1.O=C(O)C(F)(F)F,95%,95%,5%
Cc1c2ccncc2c(C)c2c1[nH]c1cc(Cc3ccccc3)c(O)cc12,100%,99%,99%
O=C(Nc1ccc(-c2cccc(-c3nc4cc(C(F)(F)F)ccc4[nH]3)c2)cc1)c1ccc(=O)[nH]n1,87%,13%,72%
Cc1nc(-c2cccc(Nc3nccc(NCC(O)c4ccccc4C)n3)c2)cs1 (centres undefined),92%,14%,38%
COc1ccc(C(=O)Nc2ccc3oc(-c4ccc(C(F)(F)F)cc4)cc3c2)cc1CCCN(C)C,98%,27%,98%
CN1CCN(c2ccc(Nc3nccc(-c4cnn5ncccc45)n3)cc2Cl)CC1,95%,92%,65%

SMILES,Inhibition [1],Inhibition [2],Inhibition [3]
Cc1cc(N/N=C/c2ccccc2[N+](=O)[O-])c2cc(F)ccc2n1,100%,100%,18%
O=C(NC1CCCCC1)N(Cc1ccc(-c2cccc(CNC3CCCC3)c2)cc1)C1CCN(Cc2ccccc2)CC1.O=C(O)C(F)(F)F,95%,59%,52%
COc1ccc2nccc(N3CCCN(CCNS(=O)(=O)c4ccc5c(c4)NC(=O)CS5)CC3)c2n1.Cl,97%,15%,0%
CN(CCc1ccccc1)c1ncc(-c2ccccc2CNCc2ccccc2O)cn1,99%,94%,10%
CS(=O)(=O)O.FC(F)(F)COc1c(CNCCCCCCNCc2ccc3ccccc3c2OCC(F)(F)F)ccc2ccccc12,100%,79%,100%
Clc1cccc(-c2nc(Nc3ccnc(-c4ccc(CN5CCOCC5)cc4)c3)c3ccccc3n2)c1,100%,65%,8%
CCCN1CCN(CCNC(=O)c2cccc(Nc3nccc(Nc4ccc(Oc5ccccc5)cc4)n3)c2)CC1,99%,96%,56%
O=C(CCCCCNC(=O)c1ccc(O)c(-c2ccc(Cl)c(Cl)c2)c1)NCCc1ccc(Cl)c(Cl)c1,97%,20%,57%
CN1CCN(c2ccc3[nH]c(-c4ccc(Cc5cc(Cl)ccc5OCc5ccccc5)o4)nc3c2)CC1.Cl,100%,79%,27%
OC1(C(F)(F)F)CC(c2ccccc2)=NN1c1nncc(-c2ccccc2)n1 (centres undefined),99%,3%,0%
CC(C)c1cc2c(ccc3nc(N)nc(N)c32)[nH]1,93%,4%,49%
Cc1cccc2nc(-c3ccc(-c4ccc(CNCc5ccc(CN)cc5)cc4)cc3)[nH]c12.O=C(O)C(F)(F)F,100%,46%,14%
Nc1nc(N)c2c(ccc3c2ccn3CCCF)n1,94%,0%,61%
CSC1=NC(=Nc2c(C)cccc2C)C2(CCCCC2)N1c1ccccc1Cl,95%,57%,22%
CC1CCN(CC[C@H]2CCCN2S(=O)(=O)c2cccc(NC(=O)c3ccc(-c4ccccc4)cc3)c2)CC1,87%,36%,38%
Cl.c1ccc(-c2cc(NCCNc3cc(-c4ccccc4)nc4ccccc34)c3ccccc3n2)cc1,99%,11%,0%
CCCCC1(NC(=O)[C@@H](Nc2ccc(C#N)c3ccccc23)C2CCCCC2)CCCCC1.O=C(O)C(F)(F)F,91%,84%,8%
CN(C)c1c(CNCCCCCCNCc2ccc3ccccc3c2N(C)C)ccc2ccccc12.CS(=O)(=O)O,100%,51%,100%
Cc1cnc(-c2ccc(NC(=O)N3CCc4cc5nccc(N6CCN7CCC[C@H]7C6)c5cc43)c3ccccc23)o1.Cl,100%,45%,12%
Cc1[nH]c(C)c(-c2ccc(-c3ccc(OC(F)(F)F)cc3)cc2)c(=O)c1Br,96%,97%,33%

SMILES,Inhibition [1],Inhibition [2],Inhibition [3]
CN1CCC(C(=O)Nc2ccc(-c3ccc(-c4nc5ccccc5[nH]4)cc3)cc2)CC1,100%,94%,28%
Brc1ccc(Nc2nc(NCc3ccccc3)c3ccccc3n2)cc1,100%,99%,24%
CCN(CCCN1CCCCC1)c1cc(C)nc(Nc2ccc(C)cc2C(F)(F)F)n1.O=C(O)C(F)(F)F,100%,35%,23%
CC(C)(Oc1c(C2CCN(CCCCNC(=O)c3ccc(-c4ccc(Cl)cc4)cc3)CC2)ccc2c1CCCC2)C(N)=O,93%,5%,100%
Cc1cccc2nc(-c3cccc(-c4cccc(NC(=O)c5ccoc5)c4)c3)[nH]c12,99%,71%,19%
CCC(NC[C@@H](O)[C@H](Cc1ccccc1)NC(=O)c1cc(C2CCCC2)cc(N2CCCC2=O)c1)c1cccc(Cl)c1.Cl (some centres undefined),100%,97%,7%
O=C(C=Cc1ccc(Cl)c(Cl)c1)NCCCCCN1CCCC(CCCNC(=O)C2CC2c2ccccc2)C1 (centres undefined),85%,5%,48%
CCCN(CCC)S(=O)(=O)c1ccc(C(=O)N2CCC(C(=O)OCC)CC2)cc1,98%,41%,26%
CCCc1ccc(-c2csc(NC(=O)c3ccc([N+](=O)[O-])o3)n2)cc1,85%,13%,72%
COc1cc(CNC[C@@H](O)[C@H](Cc2ccccc2)NC(=O)c2cc(C3CCCC3)cc(N3CCCS3(=O)=O)c2)cc(OC)c1.Cl,95%,94%,31%
CCN(CCNC(=O)Nc1cc(C(F)(F)F)cc(C(F)(F)F)c1)c1cccc(C)c1,98%,100%,0%
COc1cc(NC(=O)c2c(-c3c(F)cccc3Cl)noc2C)c(OC)cc1Cl,89%,17%,0%
CC(C)(CC1CCCCC1)NC(=O)[C@H](CC1CCCCC1)Nc1ccc(C#N)c2ccccc12.O=C(O)C(F)(F)F,98%,52%,14%
COC(=O)c1cc(OC)c(OC)cc1NC(=O)NC12CC3CC(CC(C3)C1)C2,94%,3%,6%
Cc1cccc2nc(-c3ccc(-c4ccc(CNCc5ccc(S(C)(=O)=O)cc5)cc4)cc3)[nH]c12.O=C(O)C(F)(F)F,93%,38%,19%
O=CO.c1ccc(CCNc2ccnc(Nc3ccc4cn[nH]c4c3)n2)cc1,100%,100%,54%
CC(C)COc1ccc(Cl)cc1Cc1nc(-c2nc3ccc(CN(C)C)cc3[nH]2)co1.Cl,97%,87%,14%
CCn1cc(CN2CCCC(C(=O)Nc3ccc(-c4nc5ccccc5[nH]4)cc3)C2)c(C)n1 (centres undefined),100%,28%,22%
